Values joined by “and” are separate entries in the source; they are usually repeats but may differ in a detail not shown here. Equal values may be shown once. Hit rate of the full screen: of about 370,000 compounds, about 4,700 (1.3%) were called active.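 Rule for the calls: active = inhibition above the plate cutoff, the mean of all test compounds on that plate plus 3 SD (cut at about 35% in these data); inactive = the rest.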 The sample as a whole holds a higher share of actives than the screen did.

Inhibition data for 82 compounds are collected here from PubChem BioAssay AID651821 (The Scripps Research Institute Molecular Screening Center, 2012).

The nature of this test: small molecules binding CAG repeat RNA – biochemical, fluorescence, primary screen (AID 651821).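 Note: 0% = DMSO alone and 100% = 100 µM mitoxantrone as full dye displacement; higher means more dye released from RNA so lower well fluorescence.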 Conditions: r(CAG) RNA repeat, TO-PRO-1 dye displacement fluorescence; at 3 µM; hits give high values.
Usually inhibition stands for the drop in the measured response relative to a control, in per cent. For the compound `COc1ccc(S(=O)(=O)Nc2cc(C)on2)cc1NC(C)=O`, the inhibition was 3.85% (inactive).
In the case of `CCCCCCCCN1C(=O)[C@@H](CC(=O)NCc2ccccc2)C[C@@]2(C(=O)OC)C1=C[C@H](C(C)(C)C)O[C@@H]2C`, the inhibition is 1.31% (inactive).
With `COc1ccc(-c2ccc3c(n2)CCCN3S(=O)(=O)c2ccc(C)cc2)cc1`, the inhibition was 4.71% (inactive).
As for `C=CCc1ccc(OCC(O)CN2CCN(Cc3ccccc3)CC2)c(OC)c1` (configuration not stated), the inhibition was -8.04% (inactive).
With `Cc1ccc(NC(=O)C(c2ccccc2)N2CCN(C(=O)c3ccco3)CC2)cc1` (configuration not stated), the inhibition was 4.43% (inactive).
Next, `CCOc1ccc(C(=O)NC2CCN(CC(=O)NCc3cccs3)CC2)cc1`: -7.65% (inactive); `CCOc1cc(/C=C(\C#N)c2nc(-c3cccs3)c(NC(C)=O)s2)ccc1O`: 37.7% (active); `C/C(Cc1ccccc1)=N\NC(=O)CNC(=O)c1cccc(Br)c1`: 1.32% (inactive).
For `CCn1cc(CN2CCCC(CNS(=O)(=O)Cc3ccccc3)C2)cn1` (configuration not stated), the inhibition is 0.88% (inactive).
Take `CCC(C)n1[nH]c(=O)cc1N` (configuration not stated): the inhibition was -0.11% (inactive).
Next, `C=CCSc1nsc(NC(=O)Nc2cccc(C(C)=O)c2)n1`: 60.2% (active); `O=C(COc1ccc2c(C(F)(F)F)cc(=O)oc2c1)Nc1ccc2c(c1)OCCO2`: 4.46% (inactive); `CCCCC(=O)Nc1nnc(S(=O)(=O)N(C)Cc2ccco2)s1`: 5.48% (inactive).
For `O=C(NC(Cc1c[nH]c2ccccc12)C(=O)O)/C(=C/c1ccco1)NC(=O)c1ccccc1` (configuration not stated), the inhibition was 20.3% (inactive).
On to `Cc1ccc(OCc2nnc(SC/C=C/c3ccccc3)n2Cc2ccco2)cc1`, for which the inhibition was 5.16% (inactive).
As to `Cc1ccc(CSCC(N)C(=O)O)cc1` (configuration not stated), the inhibition was 5.4% (inactive).
Turning to `COC(=O)c1cc2c(c3c4cc(F)ccc4n(S(=O)(=O)c4ccccc4)c13)C(=O)N(Cc1ccccc1OC)C2`, the inhibition was 16.2% (inactive).
As to `Cc1ccc(Sc2cc(C(=O)c3ccccc3C(=O)O)ccc2[N+](=O)[O-])cc1`, the inhibition was 72.1% (active).
Next, `CN1CCCc2nc(-c3ccccc3)ccc21`: 1.01% (inactive).
On to `CCN(CC)S(=O)(=O)c1ccc(Cl)c(C(=O)NC(C)C(c2cccs2)N2CCCC2)c1` (configuration not stated), for which the inhibition is -3.47% (inactive).
Next, `NC(=O)CCN1CCN(S(=O)(=O)/C=C/c2ccccc2)CC1`: -0.01% (inactive).
The value for `CCOc1ccc2sc(NS(=O)(=O)c3ccc(N)cc3)nc2c1` was 9.5% (inactive); that for `CN(CCc1ccccc1)C(=O)c1cccc(NC(=O)Cc2ccc([N+](=O)[O-])cc2)c1` was 1.94% (inactive); that for `CCCS(=O)(=O)Nc1c(C(=O)O)[nH]c2ccccc12` was 0.99% (inactive).
As for `COc1ccc(-n2c(COc3ccccc3)nnc2SCC(=O)Nc2ccc3c(c2)OCO3)cc1`, the inhibition is 3.35% (inactive).
Turning to `O=C(OCC(=O)N1CCCCC1)c1ccc(OC(F)(F)F)cc1`, the inhibition is -1.21% (inactive).
With `COC(=O)[C@@]12CCCCC3=C1N(CCC3)C(=O)[C@H]2CC(=O)NCc1cccc2ccccc12`, the inhibition was 3.84% (inactive).
With `COC(=O)Cc1csc(Nc2c(C)n(C)n(-c3ccccc3)c2=O)n1`, the inhibition was 3.58% (inactive).
Take `CCc1ccc(N2CC(C(=O)Nc3ccc(S(=O)(=O)Nc4nccs4)cc3)CC2=O)cc1` (configuration not stated): the inhibition was 50.1% (active).
Regarding `Cn1c2ccccc2c2cc(/C=C(\NC(=O)c3ccccc3)C(=O)NCC(=O)O)ccc21`, the inhibition is 35.8% (active).
Turning to `CCOC(=O)[C@H]1Nc2ccc(Cl)cc2[C@@H]2[C@H]1C1CC(c3ccccc31)N2C(=O)OCc1ccccc1` (some centres not stated), the inhibition was 8.62% (inactive).
Consider `Clc1ccc(C(Cn2ccnc2)OCc2ccsc2Cl)c(Cl)c1` (configuration not stated), for which the inhibition was 2.12% (inactive).
Consider `C=CCN=C1NC(c2cccc(C(F)(F)F)c2)C(C(=O)OC)=C(C)N1C` (configuration not stated), for which the inhibition is 6.1% (inactive).
Turning to `CCc1nnc(NC(=O)C2CCCN2S(=O)(=O)c2ccccc2)s1` (configuration not stated), the inhibition is -1.9% (inactive).
`Nc1cccc(-c2cncc(N3CCN(Cc4ccccn4)CC3)n2)c1`: the inhibition is 2.15% (inactive).
Turning to `CCOC(=O)c1oc2c(CN3CCN(C)CC3)c(O)ccc2c(=O)c1-c1ccc(Br)cc1`, the inhibition is -3.79% (inactive).
Take `C#CCN([C@H](C(=O)OC)C(C)CC)S(=O)(=O)c1ccccc1Br` (some centres not stated): the inhibition was -1.79% (inactive).
For the compound `CCOC(=O)[C@]12CCCCC/C=C\1N(Cc1ccc(OC)cc1)C(=O)[C@H]2CC(=O)N1CCOCC1`, the inhibition was 4.38% (inactive).
As for `C=CCN1[C@@H](Cc2ccccc2)COc2cccc(N3CCSCC3)c2S1(=O)=O`, the inhibition is 5.53% (inactive).
`C[C@@H](CN1C2=NC[C@@H](Cc3ccccc3)N2C[C@H]1Cc1ccc(O)cc1)NC(=O)CCC1CCCCC1`: the inhibition is 10.8% (inactive).
Regarding `COC(=O)[C@]12C[C@H](CC(=O)NCc3cccc(C(F)(F)F)c3)C(=O)N(Cc3ccc4c(c3)OCO4)C1=C[C@H](COCc1ccccc1)O[C@@H]2C`, the inhibition was 7.43% (inactive).
As for `COc1ccc(CNC(=O)CCC(=O)Nc2nnc(C(C)C)s2)cc1`, the inhibition is -3.44% (inactive).
Turning to `CN1CCCCC(NC(=O)C(C)(C)C)C1=O` (configuration not stated), the inhibition was 2.33% (inactive).
The value for `O=C(CSc1nnc(-c2cccs2)n1Cc1ccco1)c1ccc2c(c1)OCO2` was 2.71% (inactive).
On to `Oc1ccc(-c2[nH]ncc2-c2nc3ccccc3s2)c(O)c1`, for which the inhibition is 34.9% (active).
Consider `COc1ccc(C(=O)OCCN2CCN(C3CN(Cc4cn(Cc5ccccc5F)nn4)S(=O)(=O)C3)CC2)cc1OC` (configuration not stated), for which the inhibition is 1.05% (inactive).
On to `CCOC(CNC(=O)C1CCN(S(=O)(=O)c2ccc3nc4c(c(C(=O)O)c3c2)CC(C)CC4)CC1)OCC` (configuration not stated), for which the inhibition is 25.9% (inactive).
For `O=C1Nc2cc(C(=O)N3CCN(c4ccc(F)cc4)CC3)ccc2NC1CSCc1cccc(F)c1` (configuration not stated), the inhibition is 14.7% (inactive).
As to `COCCNC(=S)Nc1cc(S(=O)(=O)N2CCOCC2)ccc1N1CCCCC1`, the inhibition is 1.62% (inactive).
Regarding `C=CCN(C(=O)[C@@H](CCCC)[C@@H](O)c1ccc(Cl)cc1)c1ccccc1`, the inhibition was -0.19% (inactive).
In the case of `CC(=O)Nc1ccc(S(=O)(=O)NCCc2ccccc2)cc1`, the inhibition was -3.69% (inactive).
As to `Cc1cc(C)c2nc(-c3cccnc3)cc(C(=O)Nc3ccc(S(=O)(=O)Nc4onc(C)c4C)cc3)c2c1`, the inhibition is 80.4% (active).
As for `Cc1noc(C)c1S(=O)(=O)NCCc1ccc(S(N)(=O)=O)cc1`, the inhibition is 2.53% (inactive).
Take `Cc1ccccc1S(=O)(=O)N1[C@@H](c2cccc(Cl)c2)C(C(=O)OC(C)(C)C)=CC[C@H]1c1ccc(Cl)cc1`: the inhibition is 3.52% (inactive).
Consider `C[C@H](O)[C@@H]1C(=O)N2CCc3c([nH]c4c(-c5ccc6c(c5)OCO6)cccc34)[C@@H]2C[C@@H]1N(C)C(=O)c1ccco1`, for which the inhibition is 5.15% (inactive).
`COC(=O)c1ccc(NC(=O)CSc2nc(N)c(NC(=O)c3ccc(Br)o3)c(=O)[nH]2)cc1`: the inhibition was 8.43% (inactive).
As for `COc1ccc(C(C)(NC(C)=O)c2nc(-c3ccc(S(C)(=O)=O)cc3)cs2)cc1` (configuration not stated), the inhibition was -0.32% (inactive).
In the case of `OC(c1ccccc1)c1nc(/C=C/c2ccc(C(F)(F)F)cc2)cs1` (configuration not stated), the inhibition was 3.22% (inactive).
As for `O=C(CCCOc1ccccc1)Nc1cccc(C(=O)O)c1`, the inhibition was 6.14% (inactive).
As for `CCC(CO)Nc1cccc2c1S(=O)(=O)N(Cc1cn(Cc3ccccc3C(F)(F)F)nn1)Cc1ccccc1O2` (configuration not stated), the inhibition was 7.47% (inactive).
Take `Nc1cccc(-c2cc(-c3ccccc3)nc(-c3cccc(N)c3)n2)c1`: the inhibition was 35.3% (active).
With `CN1CCN(S(=O)(=O)c2cccc(C(=O)N3CCc4ccccc43)c2)CC1`, the inhibition is 0.16% (inactive).
Next, `N#Cc1c(-c2ccccc2)nc(SCc2ccc([N+](=O)[O-])cc2)[nH]c1=O`: 74% (active).
In the case of `O=C(CNS(=O)(=O)c1ccccc1F)N1CCN(c2ccccn2)CC1`, the inhibition was -0.14% (inactive).
Regarding `CC(C)CNS(=O)(=O)CC1NCCc2ccccc21` (configuration not stated), the inhibition is 5.19% (inactive).
In the case of `COc1ccc(C#CCNCc2ccc(OC)cc2OC)cc1`, the inhibition is 7.62% (inactive).
Next, `CC(C)CSc1nnc(-c2cccnc2)n1Cc1ccccc1`: -1.04% (inactive).
On to `O=C(CSc1nnc(-c2ccncc2)n1-c1ccc(Cl)cc1)Nc1ccc(C(=O)O)cc1`, for which the inhibition is 3.19% (inactive).
Turning to `COc1ccc(C(CNC(=O)c2cccc(NS(=O)(=O)c3ccc(C)c(F)c3)c2)N2CCCC2)cc1` (configuration not stated), the inhibition was 2.37% (inactive).
Next, `CC(C(=O)Nc1ccc(O)c(C(=O)O)c1)N1C(=O)/C(=C/c2cccs2)SC1=S` (configuration not stated): 87.5% (active).
As to `CCN1C(=O)/C(=C2/Sc3ccccc3N2CCCS(=O)(=O)O)SC1=S`, the inhibition was 51.4% (active) and 69.1% (active).
`COC(=O)[C@H](C(C)C)N1CCc2nnn(Cc3ccc(C)cc3)c2-c2ccccc2S1(=O)=O`: the inhibition was -0.02% (inactive).
Turning to `COc1ccccc1CCn1cnc(-c2ccccc2)c1C(C)C`, the inhibition is -1.16% (inactive).
For `CN(C)Cc1cn(-c2ccc(-c3noc4c3C(=O)N(CC(=O)N3CCOCC3)CC4)cc2)nn1`, the inhibition was 4.11% (inactive).
On to `CCn1c(SCC(=O)Nc2ccc(S(=O)(=O)Nc3onc(C)c3C)cc2)nnc1-c1ccccc1`, for which the inhibition is 35.5% (active).
Turning to `CC1CN(S(=O)(=O)c2ccc(C(=O)Nc3sccc3C(N)=O)cc2)CC(C)O1` (configuration not stated), the inhibition was 11.2% (inactive).
The value for `Cc1ccc(-n2c(SCC(=O)Nc3ccc(S(=O)(=O)Nc4nccs4)cc3)nnc2-c2cccnc2)cc1` was 60.1% (active).
Regarding `CC(=NNC(N)=O)c1ccc(Cl)c(-n2cccc2)c1`, the inhibition was 1.94% (inactive).
In the case of `CCc1ccc(OC(C)C(=O)Nc2ccc(S(=O)(=O)Nc3cc(C)on3)cc2)cc1` (configuration not stated), the inhibition is 36.2% (active).
For the compound `COc1ccc(N2CCN(CCNS(=O)(=O)c3ccc(Cl)s3)CC2)cc1`, the inhibition is -0.11% (inactive).
As for `O=C(O)c1ccccc1/C=N/Nc1ccc(S(=O)(=O)Nc2ccc(Cl)cc2)cc1[N+](=O)[O-]`, the inhibition is 67% (active).
Take `C=CC[C@]12C[C@@]3(O[C@H](c4ccc(C(F)(F)F)cc4)N=C3C[C@H](c3ccc(OC)cc3)[C@H]1C)N(C1CCN(Cc3ccccc3)CC1)C2=O`: the inhibition is 5.05% (inactive).
